Among all 4,800 compounds or so, about 420 (8.8%) showed an effect of 50% or more. This excerpt belongs to a sample that is enriched for strong results.

This assay deals with Plasmodium falciparum. Description: Confirmatory screen in NF54 nanoGlo assay, in single point, at 2uM, 72h. The class given is functional, Erythrocyte. The conditions noted are these: timepoint 72 hour.
For the compound `COc1ccc(CNC(=O)[C@H](C)n2ccc3cc(S(=O)(=O)N4CCCC4)ccc32)cc1OC`, the “% Inhibition” value was 0%.

In the case of `COc1ccc(CCNC(=O)c2c(C)noc2-c2ccncc2)cc1OC`, the “% Inhibition” value is on record as 1%.

For `CCOC(=O)N1CCc2c(nc(-c3ccc(C)cc3)n(CC(=O)Nc3ccc(C(C)C)cc3)c2=O)C1`, the “% Inhibition” value is given as -16%.

Turning to `CC(C)N1CCC2(CC1)N=C(c1ccc3c(c1)OCO3)C[C@@H](c1cc(Cl)ccc1O)N2`, the “% Inhibition” value was 41%.

Consider `CCCCNC(=O)Nc1cccc(C#CCN)n1`, for which the “% Inhibition” value was -2%.

`CC(=O)Nn1ccc2nc(N3CCOCC3)ncc2c1=O`: the “% Inhibition” value is recorded as -7%.

With `O=C(CN1CCOC2CCCCC21)N1CCOC2CCCCC21` (stereo not given), the “% Inhibition” value was -9%.

For `Cc1cc(C(=O)NC(C2CC2)C2CC2)c(C)o1`, the “% Inhibition” value amounted to -2%.

For `Nc1noc2cc(C(F)(F)F)cnc12`, the “% Inhibition” value is 4%.

Regarding `COc1cc(NC(=O)N2CC(c3noc(-c4ccccc4)n3)C2)cc(OC)c1OC`, the “% Inhibition” value was 2%.

For the compound `Cc1ccc(C)c(NC(=O)CN2CCC3(CC2)NC(c2ccc(OC(F)(F)F)cc2)=NO3)c1`, the “% Inhibition” value is reported as -3%.

As for `CCc1ccc(NC(=O)c2sc3nc(C)c(C(=O)Nc4ccc(C)cc4C)c(-c4ccccc4Cl)c3c2N)cc1`, the “% Inhibition” value is recorded as 16%.

As for `Brc1ccc2c(c1)CN(Cc1c[nH]cn1)CCO2`, the “% Inhibition” value is 4%.

As for `Cc1ccc2nc3c(c(N)c2c1)CCCCN3C`, the “% Inhibition” value was -10%.

Consider `CC(C)(C)c1nc(Cn2c3c(sc2=O)CCCC3)no1`, for which the “% Inhibition” value is given as 1%.

As for `CCS(=O)(=O)Nc1ccc(S(=O)(=O)NC[C@@H](c2ccccc2OC)N2CCCCC2)c(C)c1`, the “% Inhibition” value is -1%.

On to `Cc1nn(Cc2ccccc2)c2nc(C3CC3)cc(C(=O)N3CCOCC3)c12`, for which the “% Inhibition” value is reported as 3%.

Consider `Cc1nccn1-c1ncc(NC(=O)Nc2ccc3c(c2)OCO3)cn1`, for which the “% Inhibition” value is given as 21%.

Consider `Cc1[nH]ccc(=O)c1Cc1c(Cl)cccc1Cl`, for which the “% Inhibition” value was -16%.

For `Cc1nc(N2CCC(C)CC2)ncc1-c1cc(=O)[nH]c(Nc2ccccc2)n1`, the “% Inhibition” value is given as -16%.

For `CC(C)(C)OCCON=C(N)c1cccs1`, the “% Inhibition” value is listed as 10%.

For the compound `Cc1ccc(S(=O)(=O)Nc2c(S(=O)(=O)c3ccc(C)cc3)c3nc4ccccc4nc3n2C[C@H]2CCCO2)cc1`, the “% Inhibition” value was 52%.

`Cc1nn(C)c(Cl)c1NC(=O)OCc1ccc(F)cc1`: the “% Inhibition” value is recorded as -4%.

With `CCOC(=O)COc1cc(N)c(F)cc1Cl`, the “% Inhibition” value is listed as -10%.

For the compound `O=C(NCCN1CCCC1)c1ccc2c(c1)OCCO2`, the “% Inhibition” value is reported as -12%.

As to `CC(C)n1ccc(CN2CCC[C@H](c3cc(C(F)(F)F)[nH]n3)C2)n1`, the “% Inhibition” value is -9%.

`COc1cc(C(=O)NCCN2CCOCC2)cc2occc12`: the “% Inhibition” value is -4%.

As for `COCCN(CC1CN(Cc2ccsc2)CC1c1cccc(F)c1)C(=O)C(C)C` (stereo not given), the “% Inhibition” value is 2%.

Consider `O=C(Nc1ccc(OC(F)F)cc1)c1cc(C2CC2)nc2c1c(C1CC1)nn2-c1ccccc1`, for which the “% Inhibition” value is reported as -7%.

For `Cn1c(-c2ccccc2)cn2cc(-c3ccc(F)cc3)nc12`, the “% Inhibition” value was found to be 1%.

Turning to `COc1ccc(CC(=N)Nc2cc3cc(OC)c(OC)cc3c(Cc3ccc(OC)c(OC)c3)n2)cc1OC`, the “% Inhibition” value was 80%.

In the case of `COc1ccc(C(=O)C[n+]2cc(-c3ccc(OC)cc3)n3c2CCCC3)cc1`, the “% Inhibition” value is on record as 60%.

With `CC(C)N1CCO[C@H](C(=O)Nc2c[nH]nc2-c2ccccc2)C1`, the “% Inhibition” value was -5%.

In the case of `CC(C)NC(=O)C(=O)Nc1nccs1`, the “% Inhibition” value is reported as -14%.

Take `COc1ccc(CC(=O)NCCn2c(C(F)(F)F)nc3ccccc32)cc1`: the “% Inhibition” value is 42%.

Turning to `COc1nc(NC2CCS(=O)(=O)CC2)ncc1F`, the “% Inhibition” value is listed as 75%.

As for `COc1cccc(S(=O)(=O)N2CCC(OCCOc3ccccc3)CC2)c1`, the “% Inhibition” value is 0%.

For the compound `O=c1c2ccccc2nc2cc(-c3ccc(O)cc3)c(-c3ccccc3)nn12`, the “% Inhibition” value is on record as 53%.

`CCS(=O)(=O)N1CCN(c2nc(Cc3ccc(C)cc3)nc3c2c(C)nn3-c2ccccc2)CC1`: the “% Inhibition” value amounted to -3%.

For `Cc1cccc(Cn2ccc(-c3cccc(OCc4ccc(Cl)cc4Cl)c3)n2)c1`, the “% Inhibition” value was -4%.

On to `C[C@H](Oc1ccccc1)C(=O)N1CCC(c2nc(-c3ccc4c(c3)OCO4)no2)CC1`, for which the “% Inhibition” value is on record as 6%.

`Cc1nc2ccccc2cc1OCc1ccc(F)cc1`: the “% Inhibition” value came out at 3%.

In the case of `Cc1noc(C)c1CS(=O)(=O)CCC(=O)NC1CCCCC1`, the “% Inhibition” value turned out to be -11%.

Take `CC(C)[C@H](OC(=O)n1ccnc1)C(=O)OC(C)(C)C`: the “% Inhibition” value is -10%.

Turning to `Cc1ccc(NC(=O)Cn2cnc3nc(N(C)Cc4ccccc4)sc3c2=O)c(Br)c1`, the “% Inhibition” value is -14%.

Regarding `CCc1ccc(NCc2c(OCc3ccc(Br)cc3)ccc3ccccc23)cc1`, the “% Inhibition” value was -11%.

For the compound `CC1CCN(C(=O)Cc2csc(NC(=O)c3cccc(O)c3)n2)CC(C)C1` (stereo not given), the “% Inhibition” value is listed as -10%.

As for `COc1cccc(NC(=O)Cn2c(C)ccc(NS(=O)(=O)c3ccc(C)cc3)c2=O)c1`, the “% Inhibition” value is recorded as 63%.

On to `COc1ccc(C2=Nc3ccc(S(=O)(=O)N4CCOCC4)cc3S(=O)(=O)N2)cc1`, for which the “% Inhibition” value was -10%.

As for `Cn1nc(C(F)(F)F)cc1B1OC(C)(C)C(C)(C)O1`, the “% Inhibition” value is given as 4%.

As for `COCCCn1c(=O)c2ccccc2n(CC(=O)N2CCc3ccccc32)c1=O`, the “% Inhibition” value worked out at -8%.

As to `Cc1ccc(Cn2c(=O)c(N3CCC[C@H](C(=O)NCc4ccccc4F)C3)nc3ccccc32)cc1`, the “% Inhibition” value was -4%.

As to `Cc1c(C)c2ccc(NC(=O)c3cc4ccccc4o3)cc2[nH]c1=O`, the “% Inhibition” value turned out to be 74%.

For the compound `CC[C@H](O)CN1CCC(Nc2ncnc3cc(Cl)ccc23)CC1`, the “% Inhibition” value is 42%.

For `Cc1cc(NCCc2nccn2C)ncn1`, the “% Inhibition” value is recorded as -15%.

As to `CC(C)n1cc(CN[C@@]2(CO)CCCc3ccccc32)cn1`, the “% Inhibition” value is -5%.

On to `Cc1n[nH]c(C)c1NC(=O)C1=NO[C@@H](CNC(=O)OC(C)(C)C)C1`, for which the “% Inhibition” value is on record as 0%.

Turning to `COC(=O)CN(c1ccccc1)S(=O)(=O)c1ccc2nncn2c1`, the “% Inhibition” value is listed as -1%.

Regarding `CC(C)(C)CCS(=O)(=O)N1CCC[C@H]1C1CCCCC1`, the “% Inhibition” value is 0%.

On to `Nc1ncc(C(=O)N2CCC3(CCCCCC3)C2)s1`, for which the “% Inhibition” value is 98%.

For `Cc1ccccc1S(=O)(=O)N1CCN(c2c(C)n(-c3ccccc3)c(=O)n(C)c2=O)CC1`, the “% Inhibition” value is 1%.

For the compound `Cc1ccc(S(=O)(=O)Nc2ccc(Br)cc2C(=O)Nc2ccc(Oc3ccc(Br)c4ccccc34)c(Cl)c2)cc1`, the “% Inhibition” value came out at 6%.

With `CCC(C)(CC)[C@@](O)(C#CC[N+]1(Cc2ccccc2Cl)CCCCC1)c1ccccc1`, the “% Inhibition” value is 4%.

`Cc1oc(-c2ccn[nH]2)cc1S(=O)(=O)Nc1ccc(F)c(Cl)c1`: the “% Inhibition” value is on record as 40%.

In the case of `C[C@@H]1NC(=O)N(C2CCCN(Cc3cccc(C(F)(F)F)c3)C2=O)C1=O` (stereo not given in full), the “% Inhibition” value was -11%.
